Results filed as inconclusive are left out. A number with no mark means an inactive call. Active and inactive are the calls of the source. The call rests on the fitted dose curve; in most records, active means well fitted cell-killing curve with a large enough effect in the repeat runs; inconclusive means weak or mixed curves, or effect the other way; inactive means flat fitted curve, though single readings scatter.
Assay: Nuclear factor erythroid 2-related factor 2/antioxidant responsive element (Nrf2/ARE) small molecule agonists: qHTS cell viability counter screen in human keratinocytes (AID 1919968); further: nearly all actives have a fitted effect of over 55% in size
Settings: KeratinoSens HaCaT ARE cells viability, CellTiter-Fluor, 24 h; series mostly up to 92.4 µM; activity change, negative = cytotoxicity: at the top concentration
Excerpt: U.S. Tox21 Program National Center for Advancing Translational Sciences [NCATS] Division of Preclinical Innovation [DPI] U.S. Environmental Protection Agency [EPA] National Institutes of Environmental Health Sciences [NIEHS] National Toxicology Program [NTP] U.S. Food and Drug Administration [FDA] Tox21 Assay Overview: Oxidative stress has been implicated in the pathogenesis of a variety of diseases ranging from cancer to neurodegeneration. The antioxidant response element (ARE) signaling pathway plays an important role in the amelioration of oxidative stress. The KeratinoSens (Givaudan, Switzerland) is an in vitro test method which quantifies luciferase induction as a measure of activation of Keap1-Nrf2-antioxidationt/electrophile response element (ARE) dependant pathway in HaCaT human keratinocytes stably transfected with a selectable plasmid. The KeratinoSens assay is a cell-based assay with a reporter cell line to detect potential skin sensitizers by their ability to induce the Nrf2/ARE-response. The activation of the report gene under culture conditions can be detected by ONE-Glo Luciferase Assay System (Promega, Madison, WI). This cell line has been used to screen the Tox21 10K compound library to identify agonists that induce oxidative stress. The cytotoxicity of the Tox21 compound library against the KS-ARE cell line was tested in parallel by measuring the cell viability using CellTiter- Fluor assay system (Promega, Madison, WI) in the same wells.
Tox21 Assay Protocol Summary: HaCaT derived cell line KeratinoSens were dispensed at 1,500 cells/5uL/well in 1536-well white wall/solid bottom plates using a Multidrop Combi (ThermoFisher Scientific, Waltham, MA) dispenser. After the assay plates were incubated at 37 C/5% CO2 for 5 h, 23 nL of compounds dissolved in DMSO, positive controls or DMSO only was transferred to the assay plate by a pintool workstation (Kalypsys, San Diego, CA). The plates were incubated at 37 C/5% CO2 for 23 h, followed by addition of 1uL/well of CellTiter-Fluor reagent into the assay plates using a Flying Reagent Dispenser (Aurora Discovery, San Diego, CA) for cell viability readout that measures cytotoxicity. After 1 h incubation at 37 C/5% CO2 the fluorescence intensity was measured using a ViewLux (PerkinElmer, Shelton, CT) plate reader.
On the % scale 0 is the no-effect control and ±100 the full control effect; potency means the concentration at half of the fitted maximal effect.

Row | Compound | activity change, negative = cytotoxicity | Potency
1 | CCCN(CC)CC1COC2(CCC(C(C)(C)C)CC2)O1 (stereo not given) | 5.21% | –
2 | CC(C)CC(C)Nc1ccc(Nc2ccccc2)cc1 (stereo not given) | – | 53.5 µM (active)
3 | COC(=O)N(C(=O)N1COC2(C(=O)OC)Cc3cc(Cl)ccc3C2=N1)c1ccc(OC(F)(F)F)cc1 (stereo not given) | 13.8% [at 42.5 µM] | –
4 | CC(Cl)CN(C)C (stereo not given) | 2.23% | –
5 | COc1ccc(C(=O)N2CCCC2=O)cc1 | 2.13% [at 42.5 µM] | –
6 | CC(=O)CCc1ccc2c(c1)OCO2 | 3.55% | –
7 | COc1nn(CSP(=S)(OC)OC)c(=O)s1 | -3.23% | –
8 | CC(=O)C(Cl)C(=O)N(C)C (stereo not given) | -2.14% | –
9 | O=C1c2ccccc2C(=O)C1C(=O)C(c1ccccc1)c1ccccc1 | -12.6% [at 42.5 µM] | –
10 | CCC[CH2][Sn]([CH2]CCC)([CH2]CCC)[O][Sn]([CH2]CCC)([CH2]CCC)[CH2]CCC | – | 0.533 µM (active)
11 | CCC(C)(C)c1cc(-n2nc3ccccc3n2)c(O)c(C(C)(C)CC)c1 | -0.47% | –
12 | COC(=O)C(C)N(C(=O)c1ccco1)c1c(C)cccc1C (stereo not given) | -4.45% | –
13 | O=C(NC(=O)c1c(F)cccc1F)Nc1ccc(Oc2ccc(C(F)(F)F)cc2Cl)cc1F | 3.22% | –
14 | COc1ccc2c(c1OC)C(=O)O[C@H]2[C@@H]1c2cc3c(cc2CCN1C)OCO3 | -13.6% [at 42.5 µM] | –
15 | C#CC1(O)CCCCC1 | 6.2% | –
16 | CCC(C)Br (stereo not given) | -1.3% | –
17 | S=C=Nc1cccc2ccccc12 | – | 27 µM (active)
18 | CN(C)C1CCCCC1 | 2.88% | –
19 | C[C@H](N)C(=O)c1ccccc1 | -11.2% | –
20 | Cc1ccc(S(=O)(=O)N[C@@H](CCCCN)C(=O)CCl)cc1 | -17.6% [at 42.5 µM] | –

Row | Compound | activity change, negative = cytotoxicity | Potency
21 | CCOC(=O)C(Cl)Cc1cc(-n2nc(C)n(C(F)F)c2=O)c(F)cc1Cl (stereo not given) | 5.55% | –
22 | COP(=S)(OC)Oc1c(Cl)cc(C)cc1Cl | 13.2% | –
23 | Oc1ccc(Cl)c(Cl)c1Cl | 0.759% | –
24 | c1ccc2nc(N3CCNCC3)ccc2c1 | 0.49% [at 42.5 µM] | –
25 | CC(C)(CCl)C(=O)Cl | -0.395% | –
26 | O=C(NC(O)C(Cl)(Cl)Cl)NC(O)C(Cl)(Cl)Cl (stereo not given) | -0.0452% [at 42.5 µM] | –
27 | NCC1(CC(=O)O)CCCCC1 | -0.997% [at 42.5 µM] | –
28 | O=[Se]=O | 5.58% [at 42.5 µM] | –
29 | C[C@]12CC[C@H]3[C@@H](CCC4=CC(=O)CC[C@@H]43)[C@@H]1CC[C@@H]2OC(=O)CCC1CCCCC1 | 2.04% [at 42.5 µM] | –
30 | CCCC[N+](CCCC)(CCCC)CCCC | -1.9% | –
31 | ClC(Br)Br | 1.4% | –
32 | O=[N+]([O-])C(Br)(CO)CO | -5.59% | –
33 | CCCCn1cc[n+](C)c1 (tested in a mixture with another compound) | 1.59% | –
34 | CC(=O)[C@H]1CC[C@H]2[C@@H]3CC[C@H]4C[C@H](O)CC[C@]4(C)[C@H]3C(=O)C[C@]12C | -16.7% [at 42.5 µM] | –
35 | Cc1cc(=O)[nH]o1 | 5.49% | –
36 | O=C(O)c1ccc2[nH]cc(CCCCN3CC=C(c4ccccc4)CC3)c2c1 | -5.19% [at 42.5 µM] | –
37 | CC(O)C#N (stereo not given) | 0.571% | –
38 | NNCc1ccccc1 | 2.71% | –
39 | C[N+](C)(C)CC1CO1 (stereo not given) | 4.68% | –
40 | Cc1nc(N)nc(N)n1 | -0.87% | –

Source: PubChem BioAssay (Tox21)
